Screen size: about 5,500 compounds; about 2,000 (36%) were called active. Not shown: some 18% with an inconclusive outcome. Cut-off read from the data, not from the text of the source: active = normalized growth mostly below about 0.91 (no sharp cut-off); inconclusive = no clear call, values can overlap the other calls; inactive = mostly above about 0.92. The list shows a part of the results.
Test: chemical genetic growth profiling, strain panel (AID 1159580);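 note: tested at 20 µM; growth read once vehicle control cultures reached saturation at 30 °C; 1 = growth at the plate median or of vehicle wells; lower values mean less growth of the strain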
Conditions: growth OD

Measured: normalized growth

O=S(=O)(c1ccc(Cl)cc1)c1cc(C(F)(F)F)cc(C(F)(F)F)c1
inactive: S. cerevisiae deletion strains, locus YAL013W, strain DEP1, stronger effect = lower value 0.978 | S. cerevisiae deletion strains, locus YBR229C, strain ROT2, stronger effect = lower value 0.983 | S. cerevisiae deletion strains, locus YCL061C, strain MRC1, stronger effect = lower value 1 | S. cerevisiae deletion strains, locus YDL101C, strain DUN1, stronger effect = lower value 1.01 | S. cerevisiae deletion strains, locus YDR150W, strain NUM1, stronger effect = lower value 1.01 | S. cerevisiae deletion strains, locus YEL061C, strain CIN8, stronger effect = lower value 0.963 | S. cerevisiae deletion strains, locus YGR078C, strain PAC10, stronger effect = lower value 0.988 | S. cerevisiae deletion strains, locus YGR229C, strain SMI1, stronger effect = lower value 0.98 | S. cerevisiae deletion strains, locus YHR030C, strain SLT2, stronger effect = lower value 0.988 | S. cerevisiae deletion strains, locus YHR087W, strain rtc3, stronger effect = lower value 0.986 | S. cerevisiae deletion strains, locus YJL187C, strain SWE1, stronger effect = lower value 0.984 | S. cerevisiae deletion strains, locus YJR043C, strain POL32, stronger effect = lower value 0.989 | S. cerevisiae deletion strains, locus YJR075W, strain HOC1, stronger effect = lower value 0.957 | S. cerevisiae deletion strains, locus YLR039C, strain RIC1, stronger effect = lower value 0.954 | S. cerevisiae deletion strains, locus YLR058C, strain SHM2 (second series), stronger effect = lower value 0.987 | S. cerevisiae deletion strains, locus YLR085C, strain ARP6, stronger effect = lower value 0.935 | S. cerevisiae deletion strains, locus YLR262C, strain YPT6, stronger effect = lower value 0.964 | S. cerevisiae deletion strains, locus YML094W, strain GIM5, stronger effect = lower value 0.978 | S. cerevisiae deletion strains, locus YMR219W, strain ESC1, stronger effect = lower value 0.974 | S. cerevisiae deletion strains, locus YMR263W, strain SAP30, stronger effect = lower value 1 | S. cerevisiae deletion strains, locus YNL128W, strain TEP1, stronger effect = lower value 0.972 | S. cerevisiae deletion strains, locus YNL153C, strain GIM3, stronger effect = lower value 1.01 | S. cerevisiae deletion strains, locus YNL298W, strain CLA4 (second series), stronger effect = lower value 1.03 | S. cerevisiae deletion strains, locus YNL322C, strain KRE1, stronger effect = lower value 0.952 | S. cerevisiae deletion strains, locus YNR030W, strain Alg12, stronger effect = lower value 0.955 | S. cerevisiae deletion strains, locus YOL006C, strain TOP1, stronger effect = lower value 0.97 | S. cerevisiae deletion strains, locus YPL055C, strain LGE1, stronger effect = lower value 1.03 | S. cerevisiae deletion strains, locus YPL241C, strain CIN2, stronger effect = lower value 0.992 | S. cerevisiae deletion strains, locus YPR135W, strain CTF4, stronger effect = lower value 1.08 | S. cerevisiae strains, strain wild type, stronger effect = lower value 0.976
